For 23 compounds, growth results are on record in PubChem BioAssay (NCI).

SMILES strings stand for the structures. This is part of a sample that, as a whole, favours compounds with a hit. Of some 83,000 tested, about 20% had one in any assay.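 Method: cells in 96-well plates; compound added at one concentration; 48 h incubation; percent growth measured; values under 10 scored active.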 Active and inactive are the calls of the source.

This test deals with MDA-MB-468 breast. In words: NCI-60 one-dose screen, 48 h (100 = growth as untreated, 0 = no growth, -100 = all killed). The note with it: 10 µM unless noted.
`Cc1ccc(CSC2=C(Cl)CN(c3ccc(Cl)cc3)C2=O)cc1`: the growth is 83.4% (inactive). `CN1C(=O)N(C)C2C1NN=c1s/c(=C\c3ccc(Cl)cc3Cl)c(=O)n12` (stereo not drawn): the growth was 27.4% (inactive). Turning to `O=C(O)c1ccc2c(c1Cl)C(=O)c1ccccc1C2=O`, the growth is 88.9% (inactive). For `C[C@]12CC[C@@H]3c4ccc(O)c(N)c4CC[C@H]3[C@@H]1CC[C@@H]2O`, the growth is 59.8% (inactive).

As to `O=C1c2cccc3c(-c4ccc5c(c4)ncn5C4CCCCC4)ccc(c23)C(=O)N1c1nc2ccccc2s1`, the growth is 92% (inactive). `O=S(=O)(Nc1ccsc1-c1nc(-c2ccccc2)no1)c1cc(Cl)cc(Cl)c1`: the growth is 88.6% (inactive). Take `Cc1cc(N/C=c2\sc3ncnn3c2=O)no1`: the growth was 101% (inactive). In the case of `COc1cccc(C(=O)NNc2nc(Cl)nc(Cl)n2)c1` it was 102% (inactive); in that of `C[N+]1=C(/C=C\C=C\c2ccccc2)C(C)(C)c2ccccc21`, -14.9% (active). As for `CCN1CCN(c2nc(C)cc(N(CCCNc3ccnc4cc(Cl)ccc34)Cc3ccc4c(c3)OCO4)n2)CC1`, the growth was -33.5% (active). As for `O=CN1CCCCC1`, the growth was 95.6% (inactive). Regarding `CCOC(=O)/C(C)=C\c1ccc(OC)c(OC)c1`, the growth was 103% (inactive). For the compound `CN(C)CCNc1ccc2ncc(C#Cc3cncc(C(=O)Nc4ccc(CN5CCN(C)CC5)c(C(F)(F)F)c4)c3)n2n1`, the growth is -67.9% (active). `CCCCCCOc1ccc(/C=N/Nc2cc(C)nc3ccc(Cl)cc23)cc1`: the growth was -56.7% (active). Regarding `Nc1nc(N)c2cc(S(=O)(=O)c3cccc(C(F)(F)F)c3)ccc2n1`, the growth was 38.9% (inactive). On to `Cc1c(C(=O)CCl)c(=O)n(-c2ccccc2)n1C`, for which the growth was -19.1% (active).

Turning to `CCn1c2ccccc2c2ccc(C(C)=O)cc21`, the growth is 104% (inactive). As for `C=C1C(=O)O[C@H]2[C@H]1CC/C(COC(=O)/C=C\C(=O)NCc1ccc(Cn3c(=O)sn(CCCCC)c3=O)cc1)=C\CC[C@@]1(C)O[C@@H]21`, the growth was 47% (inactive). In the case of `Cc1ccc(S(=O)(=O)n2cc(C(=O)C(=O)N3CCOCC3)c3ccccc32)cc1` it was 90.4% (inactive); in that of `CCn1cc(CNc2ccc(C(=O)Nc3cc4cc(OC)c(OC)cc4c(C)n3)cc2)c(C)n1`, 23.2% (inactive). As to `CCCCOCc1cc(CN2CCN(C)CC2)c(O)c2ncccc12`, the growth is 46.1% (inactive).

Consider `COc1ccc(CNc2c3ccccc3nc3ccccc23)cc1`, for which the growth is 27.1% (inactive).

For the compound `C=C(c1ccc(OC)c(/C=C/C(=O)c2cc(OC)c(OC)c(OC)c2)c1)c1cc(OC)c(OC)c(OC)c1`, the growth is -8.58% (active).
